Screen size: about 53,000 sequences; about 3,700 (7%) were called active.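 How the source made its calls: active means gene knockdowns whose robust z-score for IL-1 alpha signal is at least 2 or at most -2, so actives lie on both sides; inactive means the rest.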 This excerpt belongs to a sample that is enriched for actives.

The nature of this test: Components of the Cytosolic LPS Sensing Pathway: Gene Identification via Genome-wide siRNA Screen.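 Further: robust z of the log signal after scaling to non-targeting control siRNA wells of the plate.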 The note with it: RAW264.7 macrophages, IL-1a HTRF, actives lie on both sides, screened at 100 nM (by protocol), cells primed 5 h with Pam3CSK4 first. A digest of the protocol: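 Knockdown: 100 nM siRNA, 48h, RAW264.7. Stimulation: Pam3CSK4 5 h, then LipidA via TransIT-TKO 24 h. Output: supernatant IL-1a HTRF, negative-control-normalized, log robust z-score; viability by CellTiter-Glo.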
A general note: In TR-FRET formats the signal depends on donor and acceptor labels being close together.
Take GAAGACCAAGCUUUGUACUTT against Olfr339: the z-score is 2.28 (active). With GGUAGACCUUUUGUCACGGTT against Cers2 the figure was -0.0497 (inactive); with GGUAUUCAGUAUUUUGACUTT against Olfr196, 1.56 (inactive).

With GCCAACGAGAGUAAACACGTT against 5930403N24Rik, the z-score is -0.0706 (inactive). Turning to GGAAGGAGAGACCAUUGAGTT against Nudt1, the z-score was -1.48 (inactive).

For GCUUACUAAUGCGGAUUACTT against 5330438D12Rik, the z-score is -2.41 (active). With GCAUAGAUUGAUGGCUAAUTT against Chd8 the figure was 1.18 (inactive). With CCAACAAUGAUUAAUCAGCTT against Meis1 the figure was -1.38 (inactive). With UGGCCACGACCCUGAACUUTT against Ghrhr the figure was 0.56 (inactive). In the case of GCUAUCGUGAUAAUCUGGATT against Gxylt2, the z-score is -0.113 (inactive). With GGUUCAGACCAUCUUGGAATT against Bag3 the figure was -0.936 (inactive); with GGAAAAUUCAGGAAGUUUGTT against Magi3, 0.489 (inactive); with GCUAUACGAAGACUUCAGCTT against Hdhd3, 0.972 (inactive). With GCAUUCACCGUACGUAUUCTT against Id4 the figure was 0.187 (inactive); with GGGUCCUUUUUCACAUGGUTT against Asph, 2.82 (active). With GGUGUAAAGUAAUCAAGGCTT against Dbx2 the figure was 0.453 (inactive). For GGAAGUGGAACACAUGAUCTT against Zfp346, the z-score was -0.449 (inactive). With GGCACGAUUUGCUUAUUUUTT against Usf2 the figure was 0.0682 (inactive); with GGAUUUGGAGUAGAUCAAUTT against Tial1, 0.638 (inactive); with GGACAACAAAGGGAGAUUCTT against Kctd12b, 1.43 (inactive). With CCCGCUAUUUGGUGCUAACTT against Amh the figure was 3.21 (active). With GGAAUUAAGAAGACAAUUCTT against Emc2 the figure was -1.22 (inactive); with UUCGCUCUUGGUCCCUUCATT against Olfr1322, 1.06 (inactive); with GGAAAGAUCAUGGACAAGUTT against Dtna, 2.06 (active). With GGUGCUGGACAAAUUGAGATT against Cgas, the z-score was -0.189 (inactive).

Take CGUCUUACACGGUUCAAAGTT against Tbc1d10a: the z-score was 0.809 (inactive). With GCCGGAACAUCCAGAAUAGTT against Cpeb2 the figure was -0.644 (inactive); with GGAAGUGACCUGUCUGAAGTT against Gramd1a, 0.641 (inactive); with GGCAACACACUGUCAUUUCTT against Il9, -1.06 (inactive). With GGGCAAAAUAUAGCAAUGATT against Vmn1r233 the figure was -2.11 (active). With GGGAAUUGAUGAAAGCUCUTT against Gigyf2, the z-score is -0.369 (inactive). On to GGUGAAGACUUCCAGAAGGTT against Reg3a, for which the z-score was -0.186 (inactive). With GGAAUGAAGCCUGAACAGATT against Strc the figure was 0.151 (inactive); with GGAUAUCUCACUGCUUUUATT against Mpp5, 2.13 (active); with GAUCUUAUAUGUUGGUGGUTT against Vmn1r29, -0.31 (inactive).

As for GGAGGGAAAACCACAAGACTT against Dppa4, the z-score is 0.514 (inactive). With “GGACCGGUUUAUUUGGCGGTT against Mmp2” the figure was 3.43 (active). With CGGACAAGAUAAAGUGUGUTT against Lypd9 the figure was -1.07 (inactive). With GCACCAUUUUAAGAUCUGCTT against Prr13 the figure was 0.238 (inactive); with GGCACAAUUAGCUAAGAAUTT against Abi3bp, -1.87 (inactive); with CCAGAUCGGGAAAAAGGGUTT against Tsn, -2.04 (active).

GGACAAGGCCAAGCUAUAATT against Cntnap2: the z-score is -1.47 (inactive). With CGGGCUGCUACGAAAAAGUTT against Tspan9 the figure was 0.152 (inactive); with GGCCUGUGGUUAUGCUGUGTT against Cyp2b10, -0.716 (inactive).

For GCUAAGUUGGAAUUUCCACTT against Chtop, the z-score was 2.05 (active). With CGGGAUCUAUCCACUGAUGTT against Nrbp2 the figure was -0.983 (inactive); with CCAGCUAAACUCUGUAAAATT against Zfp639, -0.113 (inactive); with GCGCAUAUUUUAUCAACUCTT against Plcb3, 0.38 (inactive).

On to CCUAGAAAGAGGACUCAGATT against Abhd12, for which the z-score was -0.293 (inactive).

As for GGAGAAAAGGGUGCUGAAGTT against Ybx3, the z-score is 2.85 (active). With GGAAUAGGCCUUCUUGCUGTT against Matr3 the figure was -0.395 (inactive). With GAAAAGUGCACCAUCAGCCTT against Ly6g5b the figure was -2.27 (active). With GGUGGACUUGUACCUCUUCTT against Tnks the figure was -0.0808 (inactive). As for GGUCCAUUAGCUAAAUCUUTT against Mysm1, the z-score is 1.87 (inactive). With CCUGUAGAUUCAAUUAGAGTT against Vkorc1l1 the figure was -0.206 (inactive); with GCACGUACUGUUCUAGAAGTT against Kcng4, 1.48 (inactive); with GGAACUGGACUUAUUCCACTT against Wnt5b, 0.652 (inactive). With GGAUUUUGGCCAAAUUGGUTT against Slc25a30 the figure was -2.08 (active); with CCACAAGCUAAUACAUGCUTT against Ubac1, -1.37 (inactive). Regarding UUCUAAUUGUCACUUGGUGTT against Olfr1474, the z-score is -0.133 (inactive). With GGUCUUCUGUCCAUUAGUGTT against Pigc the figure was 0.14 (inactive); with GGAUUUAUCCUGGUGACUUTT against Cox20, 2.49 (active).

In the case of GGCAAAGAUUCCAAAAGAGTT against Bsdc1, the z-score is -1.59 (inactive). With CGACUUCGCCUUAUGAGAUTT against Tst the figure was -1.19 (inactive); with GGUACAAUGUUCAUACCAATT against Rab9b, 0.528 (inactive); with GGAAAGAUGUGGAAGUAAATT against Erc1, -0.977 (inactive). With CGGACUCUGUGUUCUUAGATT against Alg3 the figure was 2.68 (active). With CCUAAACUACAGGAAUUUATT against D830014E11Rik the figure was -0.0293 (inactive); with GCAAUAUGUGACAAACUUCTT against Ptpn22, 2.06 (active); with GGUAAAGCCUUUCAGGAAGTT against Tmem80, -0.946 (inactive). On to GGAGUUCAGGUAUCCCUGATT against Nomo1, for which the z-score is -0.109 (inactive). With GGCAGCAGCAAGUUUCUUCTT against Rbm38 the figure was -2.31 (active); with CGAAUGUGGCUAUGACCUGTT against Kif6, 0.555 (inactive); with CCACUUUCAACUUUCCGCATT against Fgd5, -1.94 (inactive). With GGAUAGUCUCCUCAAAGAATT against Trmt10b the figure was 0.7 (inactive); with GGCGUGUCUUGAUAGAAAUTT against Tesmin, 0.652 (inactive).

For GGGAGAGUCUUGGCAACUUTT against Btbd17, the z-score was -2.12 (active). With GGAGACUGACAAGAAAAUUTT against Gm16367 the figure was -0.967 (inactive); with GCCAAAUAAUCUGAAAGCCTT against Rpl28, 0.309 (inactive); with CCUUGGAAUGCAUAGCCAATT against Sdk1, 0.285 (inactive). With GCAUGUGACUCCAUAUAAATT against Cldn15 the figure was -0.117 (inactive).

GGAAGUUGAAAUGCUGUCGTT against Clcnka: the z-score is -2.24 (active).

Regarding GUAUCAUGACAGCUGUUUUTT against Olfr519, the z-score was -0.254 (inactive).

As for GUUUGUGCUGUUAGGUUUUTT against Olfr1347, the z-score was 2.46 (active). With “GGGUUCUUUCACUGAACGATT against Pskh1” the figure was 0.9 (inactive); with GGUAAAAAGUACAAGUGGGTT against Slc17a5, -0.909 (inactive). With GGUUUGAAAUAUUGUGGAUTT against Spdye4b the figure was -1.23 (inactive); with CGGCUUACGCAUGUCUAUGTT against Polr2a, -2.01 (active); with GACCCUUUUCACCAAGACATT against Tecr, 0.989 (inactive). As for GGAGAUAUGGCCAUCACUCTT against Toe1, the z-score is 1.11 (inactive). With GGAAGAGAGAGACAAGGAUTT against Dap the figure was 1.38 (inactive); with GGAACACCACCUUAGAGAUTT against Hnrnpa2b1, 1.52 (inactive); with GGCCGACUUGAUCAAUAACTT against Hsp90aa1, -0.164 (inactive). As for GGUGUUAGAUUCUUUGUAATT against Cst6, the z-score is 2.04 (active). With GGAUCAAUUCUAGAAUCAGTT against Runx3 the figure was 0.586 (inactive); with CCAAAUAACCUGCUACGAGTT against Ffar2, 0.905 (inactive).

For the sequence CCAUUGUACAGAAAAACACTT against Abhd18, the z-score is 0.41 (inactive).

With GGCCAUAGUGAAGAAAGAATT against Plaat3, the z-score was -0.754 (inactive).

As to GCUGUUAGACCUCUUGAUUTT against Olfr1164, the z-score is 0.0632 (inactive).

For the sequence CGGUGAUCAAAGAUAAGAATT against Zkscan5, the z-score is -0.936 (inactive).

Regarding GGAAUCAGCAAUGGACCCUTT against Parn, the z-score was -0.818 (inactive). Take GGCUGUUACAAGAACGUAGTT against 5031434C07Rik: the z-score is -1.99 (inactive). With GCUCGUUCUUCGACAUCUUTT against Stard3 the figure was -0.946 (inactive); with CUUAGACCCAAUUCAAUUCTT against Zfp667, -0.0845 (inactive); with GGGCAAAAGUACUUUGACUTT against Ensa, 2.2 (active).

Turning to GGGCUCUUUAGUACUAGAATT against Spn, the z-score is -0.612 (inactive).

In the case of GGGUAAAAGGCUUUUUUGUTT against St8sia6, the z-score was -0.699 (inactive). Consider CCACCAGAUACAUAUUUGUTT against Gnpnat1, for which the z-score is -0.352 (inactive).

Source of the values: PubChem BioAssay AID1508600 (Functional Genomics Laboratory (NCATS/FGL), 2020).
